Compound activity as filed in PubChem.
Only some compounds are listed: those with a hit (about 5% of all), similar ones and a draw of the others.
HEK293 cAMP ctrl – raises cAMP in parental HEK293 cells, TSHR agonist counter-screen | parental HEK293 CNG cAMP sensor, membrane potential fluorescence | Potency, µM (titrated, usually from 57.1 µM), usual class: activators | 73,000 tested, 2.5% active | AID 938; further: nearly all actives have a fitted effect of over 55% in size
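Parental HEK 293 cells stably expressing a modified CNG channel (no TSHR) report cAMP rise as membrane depolarization. Membrane potential dye with 100 uM RO 20-1724 was loaded for 60 min at room temperature, then compound added for 30 min; fluorescence read at 590 nm.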
USP2a inhib – blocks human ubiquitin-specific protease USP2a; USP2a enzymatic assay, qHTS inhibition; Potency, µM (series often up to 38.3 µM), most hits filed as inhibitors; 60,000 tested, 0.1% active; further: nearly all actives have a fitted effect of over 60% in size
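USP2 core (20 nM final) was preincubated with compound for 30 min at RT in 20 mM Tris-HCl pH 8.0, 2 mM CaCl2, 2 mM beta-mercaptoethanol; Ub-PLA2 (20 nM) plus NBD C6-HPC (20 uM) then added, fluorescence read after 2.5 h.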
Casp7 inh – caspase-7 (human) inhibition, allosteric or competitive; AID 889; 75,000 tested, 0.02% active; P55210; Potency, µM (doses to about 57.5 µM), actives largely listed as inhibitors; recombinant caspase-7, Ac-DEVD-AFC fluorescence rate; active means well fitted inhibition curve with a large enough effect in the main read-out, with a control signal flat, not every such curve was filed as active; inconclusive means small, poorly fitted or top-dose-only effect, or a change in a side signal
CRE Fsk mod – CRE-bla signaling modulation under forskolin stimulation; CHO CRE-bla reporter (cAMP response element driving beta-lactamase), forskolin EC10, beta-lactamase ratio; Potency, µM (titrated, usually from 38.2 µM), actives largely listed as activators; 71,000 tested, 2.5% active; AID 662; active means well fitted activation curve with a large enough effect in the signal ratio, with a control signal flat, not every such curve was filed as active; inconclusive means small, poorly fitted or top-dose-only effect, or effect the other way, or a change in a side signal; the % refers to the signal ratio
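Forskolin analogue NKH 477 at EC10 stimulated CRE-driven beta-lactamase in CHO cells alongside compound dilution series. Beta-lactamase was measured with CCF4, excitation 405 nm, emission ratio 460/530 nm.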
Casp1 inh – caspase-1 (human) inhibition, allosteric or competitive; P29466; Caspase-1 enzyme, Ac-WEHD-AFC fluorogenic rate; Potency, µM (top dose mostly 57.5 µM), hits mostly inhibitors; 75,000 tested, 0.03% active; AID 900
Target sequence (P29466 120-297 limits assumed): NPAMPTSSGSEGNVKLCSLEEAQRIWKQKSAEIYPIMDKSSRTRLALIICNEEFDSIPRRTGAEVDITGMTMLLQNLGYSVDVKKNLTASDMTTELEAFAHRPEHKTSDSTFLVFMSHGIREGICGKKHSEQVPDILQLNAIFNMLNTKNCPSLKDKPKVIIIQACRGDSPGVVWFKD
Target sequence (P29466 317-404 limits assumed): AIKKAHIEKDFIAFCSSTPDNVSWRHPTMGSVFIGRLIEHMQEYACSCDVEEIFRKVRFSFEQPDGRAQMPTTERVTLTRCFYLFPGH
TSHR agonist – agonists of human thyroid stimulating hormone receptor; P16473; HEK293-CNG-TSHR cells (CNG channel as cAMP sensor), membrane potential dye, cAMP; Potency, µM (doses to about 57.1 µM), most hits filed as activators; 73,000 tested, 0.48% active; AID 926; active means well fitted activation curve with a large enough effect in the main read-out, with a control signal flat, not every such curve was filed as active; inconclusive means small, poorly fitted or top-dose-only effect, or a change in a side signal; inactive means no such curve, though single readings can be large or run the other way; reference of the percent scale not stated here;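 further: the control signal comes from parental cells without the receptor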
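HEK 293 cells stably expressing TSHR and a cAMP-gated CNG channel; parental CNG-only cells as counterscreen. Cells preloaded 60 min with membrane potential dye plus 100 uM RO 20-1724, then compound 30 min; fluorescence read at 590 nm.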
Of the large screens only hits and unclear results are named; the others gave an inactive call. Unless noted, the call rests on the fitted dose curve; in most records, active means well fitted curve in the direction sought with a large enough effect; inconclusive means small, poorly fitted or top-dose-only effect, or another doubt; inactive means no such curve, though single readings can be large; an effect the other way counts as inactive or inconclusive.

CSCCC(N=Cc1c(O)n(-c2ccc(F)cc2)c(=O)[nH]c1=O)C(=O)O (stereo unspecified)	none
CC[C@H](C(=O)c1cccs1)C(O)(C(F)(F)F)C(F)(F)F	none (no result: USP2a inhib, TSHR agonist)
Cc1cc2cc(CN(Cc3ccc4c(c3)OCO4)C(=O)c3cnccn3)c3nnnn3c2cc1C	HEK293 cAMP ctrl 32µM, CRE Fsk mod inconclusive, TSHR agonist inconclusive
Cc1cc(/C=N/n2cnnc2)c(C)n1-c1cc(Cl)ccc1Cl	HEK293 cAMP ctrl inconclusive, CRE Fsk mod 2µM, TSHR agonist inconclusive
O=c1c2ccccc2nc(SCc2cn3ccsc3n2)n1-c1ccccc1F	HEK293 cAMP ctrl inconclusive, CRE Fsk mod 5.01µM, TSHR agonist inconclusive
Cc1cc(C(=O)OCc2nnc(-c3ccccc3)o2)c(C)n1-c1ccccc1	HEK293 cAMP ctrl 12.6µM, TSHR agonist inconclusive
COc1ccc2nc(S(=O)Cc3ncc(C)c(OC)c3C)[nH]c2c1 (stereo unspecified)	CRE Fsk mod 5µM
Cn1c(CSc2ccccc2)c(C#N)c2ccccc21	HEK293 cAMP ctrl 25.1µM, CRE Fsk mod inconclusive, TSHR agonist inconclusive
O=C(c1ccccc1)N(Cc1ccccc1)c1ccccn1	CRE Fsk mod inconclusive, TSHR agonist 4µM
CN(C)CC(C)(C)CNC(=O)c1ccc(Cc2nc3ccccc3[nH]2)cc1	none (no result: USP2a inhib, CRE Fsk mod)
CN(C)C(=O)c1ccc(-c2nc(Nc3ccc(F)cc3)c3ccccc3n2)cc1	CRE Fsk mod 3.98µM, TSHR agonist 31.6µM
Cc1cc(C(=O)CN(Cc2ccc(F)cc2)S(=O)(=O)c2ccc3c(c2)OCCO3)c(C)n1C	CRE Fsk mod inconclusive
O=C(CSc1nnc(-c2ccccn2)n1Cc1ccco1)c1ccccc1	none
CCC/C=C(\CCC)C(NC(=O)c1ccc(C(F)(F)F)cc1)c1ccccc1 (stereo unspecified)	HEK293 cAMP ctrl 16µM, CRE Fsk mod inconclusive, TSHR agonist inconclusive (no result: USP2a inhib)
Cc1nn(-c2ccccc2)c(N2CCCCC2)c1/C=N/O	none
O=C(Nc1ccccc1N1CCN(c2ccccc2)CC1)C1CCCCC1	HEK293 cAMP ctrl 7.94µM, TSHR agonist inconclusive (no result: USP2a inhib)
c1cncc(-c2nccc(NCc3cccs3)n2)c1	CRE Fsk mod 2.51µM
COC(=O)[C@H](Cc1ccccc1)NC(=O)[C@H]1C[C@@H]1[C@H](NC(=O)OCc1ccccc1)c1ccccc1	HEK293 cAMP ctrl 16µM, TSHR agonist inconclusive (no result: USP2a inhib)
Cc1cc(C)n(-c2nc3ccccc3c(=O)n2OCC(=O)Nc2c(C)cccc2C)n1	CRE Fsk mod inconclusive, TSHR agonist 12.6µM
Cc1noc(C)c1CSc1nnc(-c2ccccc2F)n1CCc1ccccc1	HEK293 cAMP ctrl 10µM, CRE Fsk mod inconclusive, TSHR agonist inconclusive
CCOC(=O)C1=C(C)OC(N)=C(C#N)C1C1CCCCC1 (stereo unspecified)	HEK293 cAMP ctrl 25.1µM, TSHR agonist inconclusive
O=C1c2ccccc2[C@@H]([C@@H]2c3ccccc3C(=O)c3cc(Br)ccc32)c2ccc(Br)cc21	none (no result: USP2a inhib)
CCC(=O)N1CCCc2cc(S(=O)(=O)N3CCN(c4ncccn4)CC3)ccc21	none (no result: USP2a inhib)
CC1=C(C(=O)O)N2C(=O)[C@@H](NC(=O)[C@@H](N)C3=CCC=CC3)[C@@H]2SC1	none
O=C(c1cc2nc(-c3ccccc3)cc(-c3ccccc3)n2n1)N1CCN(C(=O)c2ccco2)CC1	HEK293 cAMP ctrl inconclusive, Casp7 inh inconclusive, CRE Fsk mod 3.2µM, TSHR agonist inconclusive (no result: Casp1 inh)
O=C(CSc1nc2ccccc2c(=O)n1Cc1ccco1)NCc1ccco1	none
Cc1c(C)c2cc(Cl)c(O)c(CN(C)C)c2oc1=O	Casp7 inh inconclusive, CRE Fsk mod 10µM (no result: Casp1 inh)
CC(C)Sc1nc(-c2cccs2)nc2c1c(=O)n(C)c(=O)n2C	CRE Fsk mod 3.2µM (no result: USP2a inhib)
O=C(O)CCCCn1ccc(=O)[nH]c1=O	none (no result: USP2a inhib)
